# Among all 52,000 compounds or so, about 1,700 (3.3%) were called active. What follows is part of a selection rich in actives, with near analogues and random picks from the rest. A number with no mark means an inactive call. Rule as the data show it: active = survival mostly below about 52% (no sharp cut-off); inactive = mostly above about 56%.
# Test system: Wild type
# Test: S. aureus survival, RN4220 and DeltatarO strains – OD600, teichoic acid synthesis inhibitors, primary screen (AID 463173)
# Conditions: S. aureus RN4220 wild type/DeltatarO growth, OD600, 18 h, hits give low values, screened at 18.75 µg/mL (by protocol)
row,SMILES,survival
1,Cc1cc(=O)n(Cc2ccccc2)c2c1c(C)nn2C,-3% (active)
2,O=C(NCCn1cc(SCc2ccc(C(F)(F)F)cc2)c2ccccc21)c1ccccc1F,35%
3,Cc1ccc(CNC(=O)CN2C(=O)COc3ccc(S(=O)(=O)Nc4ccccc4)cc32)cc1,-6% (active)
4,Cc1ccc(Cn2c(CNC(=O)Cc3cccc([N+](=O)[O-])c3)nc3cccnc32)cc1,67%
5,COc1c(Cl)cc(Cl)cc1C(=O)Nc1cccc(-c2nc3ccccc3o2)c1C,125%
6,CCCCC1CCC(C(=O)N2CC(=O)Nc3ccc(Cl)cc3C2c2ccc(F)cc2)CC1 (centres undefined),71%
7,O=C(Nc1ccc(C(=O)N2CCN(c3cccc(Cl)c3)CC2)cc1)c1nsc2ccccc12,63%
8,Cc1ccc(C)c(N2CCN(Cc3nnc(-c4ccccc4)o3)CC2)c1,87%
9,Clc1ccccc1Nc1ncnc2c1nc1n2CCCCC1,0% (active)
10,O=c1[nH]c2ccc(NCc3ccc(-c4ccc(Cl)cc4)o3)cc2[nH]1,111%
11,Cc1cc(Br)cc2c1N(Cc1ccccc1OC(C)C)C(=O)C2=O,26% (active)
12,Cc1ccc(CCNC(=O)CSCc2nc(-c3ccc(C)cc3)oc2C)cc1,27%
13,CC(C)Cn1c(C2CC(=O)N(c3ccccc3Cl)C2)nc2ccccc21 (centres undefined),97%
14,COCCn1c(CCC(=O)Nc2ccc(OC)c(OC)c2)nc2cccnc21,90%
15,Cc1ccc(NS(=O)(=O)c2ccc3[nH]c4c(c3c2)CCCCCC4)cc1C,-3% (active)
16,CCCc1cc(=O)oc2cc(C)c3c(-c4ccccc4)coc3c12,66%
17,CC(=O)N1CCC2(CC1)OC(=O)C(C)=C2C(=O)Nc1cccc(Cl)c1C,82%
18,Cc1ccc(NC(=O)CCC(=O)N2Cc3ccccc3Oc3ncccc32)cc1,22%
19,O=C(Nc1ccc(F)c(F)c1)c1cc(S(=O)(=O)NC2CCCCCC2)ccc1F,53%
20,COc1cc(CN(CC2CCCO2)C(=O)c2ccc(F)cc2)cc(OC)c1OC (centres undefined),86%
21,COc1ccc2c(c1)c1c(c(=O)n(Cc3ccccc3)c(=O)n1CC(=O)NCc1ccc(C)cc1)n2C,82%
22,Cc1ccc(Nc2nc(Nc3ccc(C)c(C)c3)nc(N3CCOCC3)n2)cc1C,73%
23,CNC(=O)Nc1ccc2nc(C)sc2c1,112%
24,CCCOc1ccc(-c2nc(N3CCCCC3)c3ccccc3n2)cc1,0% (active)

row,SMILES,survival
1,Cc1nc(N2CCOCC2)c2c(C(=O)NCCc3ccccc3)c(C)oc2n1,-3% (active)
2,CCc1cccc(-n2c(C)nc3c(cnn3-c3ccc(C)c(C)c3)c2=O)c1,2% (active)
3,CN(Cc1ccccc1)S(=O)(=O)c1ccc(F)c(C(=O)Nc2cc(Cl)cc(Cl)c2)c1,76%
4,COc1ccc(-c2nn3c(-c4ccccc4C)nnc3c3ccccc23)cc1,-3% (active)
5,Cc1ccc(C2Nc3cc(C)c(C)cc3-n3c(-c4ccccc4)c4c(=O)n(C)c(=O)n(C)c4c32)o1 (centres undefined),77%
6,CCCCn1c(SCc2ccccc2C#N)nc2c(sc3ccccc32)c1=O,14% (active)
7,CCOC(=O)C1CCCN(c2c(C(=O)c3ccccc3)cnc3ccc(F)cc23)C1 (centres undefined),22%
8,CCOc1ccccc1NC(=O)Cn1c(=O)ccc2cc(S(=O)(=O)N3CCCC3)ccc21,-3% (active)
9,O=C(NCc1cccc(Cl)c1)c1cc2ccc3cccnc3c2[nH]1,82%
10,CNC(=O)c1c(NC(=O)c2ccc(S(=O)(=O)N3CCC(C)CC3)cc2)sc2c1CCC2,129%
11,COc1ccc(-n2ccnc(NCc3ccc(Cl)cc3)c2=O)cc1,0% (active)
12,Cc1cc(C(=O)N2CCN(c3ccccc3)CC2)c2c(C)nn(-c3cccc(F)c3)c2n1,63%
13,Cc1ccc(-c2ccc(=O)n(CC(=O)NCCc3ccc(Cl)cc3)n2)cc1,73%
14,COc1ccc(C)cc1NC(=O)c1nnn(CC(=O)Nc2c(C)cccc2C)c1N,74%
15,CCc1ccccc1NC(=O)COC(=O)c1cn(CC)c2nc(C)ccc2c1=O,83%
16,CC(C)(C)c1ccc(OCCCC(=O)N2CCOCC2)cc1,102%
17,Cc1cccc(-n2c(SCC(=O)Nc3ccc(C)c(C)c3)nc3n[nH]c(C)c3c2=N)c1,76%
18,Cc1ccc(C(=O)COC(=O)c2cccc(NC(=O)c3ccc(Cl)cc3Cl)c2)cc1,81%
19,CCCCNc1nc2c(c(=O)n(Cc3ccc(Cl)cc3)c(=O)n2C)n1C,70%
20,FC(F)(F)c1cccc(Nc2c3c(nc4ccc(Cl)cc24)CCC3)c1,5% (active)
21,CNC(=O)Cn1c(=O)c2cccn2c2ccc(F)cc21,85%
22,Cc1ccc2oc(=O)n(CCCOc3ccc(Cl)cc3)c2c1,-9% (active)
23,COc1ccccc1NC(=O)CSc1nncn2c1cc1sccc12,96%
24,COc1cc(OC)c(N(C)C(=O)c2cc3c(s2)-c2ccccc2OC3)cc1Cl,73%

row,SMILES,survival
1,COc1cc(-c2ccno2)ccc1S(=O)(=O)N1CCN(c2ccc(F)cc2)CC1,63%
2,O=C(NC1CCCC1)c1ccc2c(=O)n(Cc3ccccc3)c(SCc3ccccc3)nc2c1,83%
3,Cc1ccccc1NS(=O)(=O)c1ccc2[nH]cc(C(=O)N3CCCC3)c(=O)c2c1,99%
4,CCc1nn2c(=O)cc(COC(=O)c3cccc(NC(=O)COc4ccccc4F)c3)nc2s1,124%
5,Cc1oc2c(C)c3oc(=O)c(CC(=O)N4CCCCC4)c(C)c3cc2c1C,83%
6,Cc1ccc(NC(=O)NCC2CCN(Cc3cccc(Cl)c3)CC2)cc1Cl,-6% (active)
7,COc1ccc(-c2cc(C(F)(F)F)nc(NCc3ccc(F)cc3)n2)cc1,-5% (active)
8,CSc1cccc(NS(=O)(=O)c2cn(C)c(C)n2)c1,59%
9,O=C(NCCCN1CCN(c2ccccc2F)CC1)c1nnc(Cc2ccc(Cl)cc2Cl)o1,77%
10,Fc1ccc(CNc2cc(-c3ccccc3)nc3nncn23)cc1,29%
11,COC(=O)c1c(NC(=O)COc2ccc(OC)cc2)sc2c1CCC(C)C2 (centres undefined),86%
12,O=C(Cn1c(=O)oc2ccccc21)NCc1cccc(Cl)c1,78%
13,Cc1ccc2oc(-c3ccc(Cl)c(NC(=O)c4cc5ccccc5o4)c3)nc2c1,66%
14,COC(=O)c1sc2nc(C)cc(C)c2c1N,103%
15,O=C(NCCCN1CCN(c2ccccc2F)CC1)c1sc2ncccc2c1-n1cccc1,81%
16,O=C(CN1C(=O)S/C(=C\c2ccco2)C1=O)CN1C(=O)S/C(=C\c2ccco2)C1=O,113%
17,COCCNC(=O)CCCn1c(SCC(=O)Nc2ccc(F)cc2)nc2c(sc3ccccc32)c1=O,103%
18,CCc1cccc(CC)c1NC(=O)C(CC)n1nc(C)n2c(cc3cc(C)ccc32)c1=O (centres undefined),73%
19,O=C(Cn1c(=O)n(-c2ccccc2)c(=O)c2sc3ccccc3c21)NC1CCCC1,138%
20,COc1ccc(-c2nc(C)c(CCNC(=O)c3ccc(C(F)(F)F)cc3)s2)cc1OC,-4% (active)
21,Cc1nn2c3c(cnc2c1-c1ccc(Cl)cc1)C(=O)CC(c1ccc(C(C)C)cc1)C3 (centres undefined),78%
22,Cc1ccc(OCCCC(=O)Nc2sc3c(c2C(N)=O)CCC(C)C3)cc1 (centres undefined),148%
23,CC1=C(C#N)C(NC(=O)c2ccccc2Cl)(C(F)(F)F)C(=O)N1 (centres undefined),139%
24,Oc1ccccc1-c1nc(/C=C/c2ccccc2)nn1-c1ccccc1,2% (active)

row,SMILES,survival
1,CCC(C)S(=O)(=O)c1oc(-c2cccs2)nc1S(=O)(=O)c1ccccc1 (centres undefined),16%
2,O=C(NCc1ccccc1Cl)C1CCCN(c2ncnc3onc(-c4ccc(F)cc4)c23)C1 (centres undefined),65%
3,Cc1oc(-c2ccccc2)nc1CNC(=O)NC1CCCCC1,72%
4,COc1ccc(F)cc1S(=O)(=O)NCCc1sc2nc(-c3ccc(F)cc3)nn2c1C,57%
5,COc1ccccc1CNC(=O)CN1C(=O)c2cccnc2Oc2ccccc21,64%
6,COc1cc(NC(=O)CSc2nc3ncccc3o2)cc(OC)c1,57%
7,CCCN(CCC)C(=O)Cn1c(=O)n(Cc2ccc(C(=O)NCCc3ccc(Cl)cc3)cc2)c(=O)c2ccccc21,113%
8,Cc1ccccc1CN1CCCN(CC(=O)Nc2ccc3c(c2)OCCO3)S1(=O)=O,72%
9,CCOc1ccccc1NC(=O)c1c(NC(=O)COc2ccc(Cl)cc2)sc2c1CCCCC2,75%
10,Cc1ccc(-c2noc(-c3ccc(N4CCN(C)CC4)c([N+](=O)[O-])c3)n2)cc1,85%
11,COc1ccccc1C(=O)Nc1ccccc1C(=O)OCc1cc(=O)n2ccsc2n1,-6% (active)
12,Cc1cccc(N2CCCC2=Nc2ccc(Br)cc2C#N)c1,116%
13,COc1ccc2c(Sc3ccc(Cl)cc3)c(C(=O)N3CCCCC3)[nH]c2c1,33%
14,COc1cccc(C(=O)c2sc(Nc3ccc(F)c(Cl)c3)nc2N)c1,65%
15,COC(=O)c1c(NC(=O)c2cccs2)sc2c1C(C(=O)OC)CC2 (centres undefined),104%
16,COc1ccc(Cl)cc1NC(=O)NCCc1c(C)nn(C)c1C,-3% (active)
17,Cc1oc(-c2ccc(C(=O)NCc3ccccc3)cc2)nc1CN1CCc2ccccc21,80%
18,CCOCCCNC(=O)c1cnc2sc(N3CCCCCC3)nn2c1=O,68%
19,O=C(c1cc(-c2ccc(O)cc2)on1)N1CCN(c2ccccc2)CC1,51%
20,COc1ccccc1CNC(=O)COCc1cc(-c2ccc3c(c2)OCO3)on1,19%
21,CCCN1C(=O)C(NC(=O)c2ccccc2OC)(C(F)(F)F)C(C(=O)OC)=C1C (centres undefined),78%
22,Cc1ccccc1OCC(=O)Nc1ccc(-c2nc3ncccc3o2)cc1,69%

# From PubChem BioAssay AID463173 (ICCB-Longwood Screening Facility, Harvard Medical School, 2010)
